Data: PubChem BioAssay AID651820 (National Center for Advancing Translational Sciences (NCATS), 2012)
In all, about 340,000 compounds went through this assay and about 12,000 (3.5%) were called active. About 18% were inconclusive and are not listed. This excerpt belongs to a sample that is enriched for actives. Unmarked numbers belong to inactive results. The call rests on the fitted dose curve; in most records, active means well fitted inhibition curve with a large enough effect; inconclusive means small, poorly fitted or top-dose-only effect, or another doubt; inactive means no such curve, though single readings can be large or run the other way.

Assay: qHTS Assay for Inhibitors of Hepatitis C Virus (HCV)
Conditions: Huh7.5.1 HCVcc-Cre infection, luciferase reporter, 44 h; series mostly up to 41.8 µM; activity change, negative = inhibition: at the top concentration
In short: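 Seed cells (1,000/well) for 4 h; treat with compound and infect with HCVcc-Cre, moi about 0.5. Incubate 44 h, then detect luciferase activity.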
On the % scale 0 is the no-effect control and ±100 the full control effect; potency means the concentration at half of the fitted maximal effect.

SMILES	activity change, negative = inhibition	Potency
COc1ccccc1CNS(=O)(=O)c1cc(C(=O)NCc2ccccn2)c(Cl)cc1Cl	-7.19%	
CCc1nn(CCCN2CCN(c3cccc(Cl)c3)CC2)c(=O)n1CCOc1ccccc1		10 µM (active)
O=C(CSc1nnc(Nc2ccccc2F)s1)NC1CCCC1	-7.98%	
COc1ccc(-c2cc3ncccc3cn2)cc1	-19.5%	
Cn1c(N)cc(=O)n(C)c1=S	12%	
CC(=O)c1c(C)[nH]c(C(=O)OCC(=O)NCCC(C)C)c1C		11.2 µM (active)
CC(=O)Nc1ccc(S(=O)(=O)N2CCN(S(=O)(=O)c3cccs3)CC2)cc1	8%	
CC(C)Cn1c(N)c(C(=O)COC(=O)C2CCCN2C(=O)c2cccs2)c(=O)n(C)c1=O (stereo not given)	10.3%	
O=S(=O)(NCCCc1ccccc1)c1ccc(Br)cc1	16.7%	
CCOc1ccc(S(=O)(=O)N2CCN(C(=O)c3oc4ccccc4c3C)CC2)cc1	-5.95%	
CN(c1ccccc1)S(=O)(=O)c1cccc(C(=O)NNC(=O)c2ccncc2)c1	-10.3% [at 8.37 µM]	
COc1cccc(N(C(=O)C2COc3ccccc3O2)C(C(=O)NC2CCCCC2)c2ccc(O)cc2)c1 (stereo not given)	-7.1%	
Cc1c(NC(=O)CSc2nnc(-c3cccnc3)n2N)c(=O)n(-c2ccccc2)n1C	26.7%	
Cc1sc2ncnc(N3CCC(C(=O)Nc4ccc(F)cc4Cl)CC3)c2c1C		11.2 µM (active)
CC1=CC(=NNS(=O)(=O)c2ccc([N+](=O)[O-])cc2)CC(C)(C)C1	2.6%	
COc1ccc(S(=O)(=O)N2CCCC2CNC(=O)C(=O)NC2CC2)cc1 (stereo not given)	21.9%	
O=C(Nc1ccccc1Cl)/C(Cl)=C(\Cl)S(=O)c1ccccc1 (stereo not given)		11.2 µM (active)
CC(OC(=O)/C=C/c1ccccc1)C(=O)Nc1ccc(C(N)=O)cc1 (stereo not given)	17.8%	
O=C(Nc1nc(-c2ccc3c(c2)OCO3)cs1)c1ccncc1		12.6 µM (active)
Cc1cc(Nc2ccccc2)n(CCC#N)n1	4.32%	
CCCCCCC(=O)Nc1nc(C)c(-c2csc(Nc3cc(Cl)ccc3OC)n2)s1	-20.7%	
CCCCN1C(N)=NC[C@@H]1Cc1ccccc1	14%	
O=C(CN1C(=O)c2ccc([N+](=O)[O-])cc2C1=O)Nc1nnc(C2CC2)s1	33.3%	
Cc1cc(C)c2nc(N3CCCC3)c(C#N)cc2c1	-18%	
COc1cc(/C=C/C(=O)Nc2ccc(OC)c(S(=O)(=O)N3CCOCC3)c2)ccc1OCC#N		7.08 µM (active)

SMILES	activity change, negative = inhibition	Potency
Cc1ccc(C(=O)OCC(=O)N2CC(C)CC(C)C2)cc1S(=O)(=O)N1CCCCC1 (stereo not given)	-4.66%	
Nc1ncnc2c1ncn2[C@@H]1O[C@H](CNCc2cccn2-c2nccs2)[C@@H](O)[C@H]1O	7.72%	
CC1CCN(c2nc3c(c(=O)[nH]c(=O)n3C)n2CCCc2ccccc2)CC1	10.2%	
COc1ccc(C(C(=O)NC2CCCCC2)N(C(=O)c2snc(C(N)=O)c2N)c2ccccc2OC)cc1 (stereo not given)	0.443%	
COc1cc(OC)c(C(=O)NCc2ccc3c(c2)OCO3)cc1OC	-27.1%	
Cc1ccc([C@@H]2CC=C(C(=O)O)[C@H](c3cccc(Cl)c3)N2S(=O)(=O)c2ccc(C)cc2)cc1	23.6%	
O=C(NCC1CCCO1)c1cc2c([nH]c3ccccc32)c(-c2ccc(F)cc2)n1 (stereo not given)		1.58 µM (active)
CC(Oc1ccc2c(-c3ccccc3)cc(=O)oc2c1)C(=O)NC(Cc1c[nH]c2ccccc12)C(=O)O (stereo not given)	-1.82%	
Cc1ccc(S(=O)(=O)CC(=O)Nc2sc(C)c(C)c2C(N)=O)cc1	14.2%	
CC(C)(C)C(=O)OCc1nc(-c2ccc(O)c(O)c2)cs1	-67.3%	
COCCOC(=O)c1[nH]c2c(c1C)C(=O)CC(c1ccc(OC)cc1)C2 (stereo not given)	-18.2%	
CCC(=O)NCc1cc(-c2nn(C)c(=O)c3ccccc23)ccc1OC	-2.55%	
CSc1ncccc1C(=O)Nc1ccc2c(c1)OCO2	3.31%	
Cc1cc2oc3ccc(NCCC4CCCN4C)cc3c(=O)c2cc1C (stereo not given)		14.1 µM (active)
CCCCN(C(=O)C(CCSC)N1C(=O)c2ccccc2C1=O)c1c(N)n(CCC)c(=O)[nH]c1=O (stereo not given)	15.1%	
CC(=O)Nc1cccc(NC(=O)c2ccc3c(c2)CCN3S(C)(=O)=O)c1	11.1%	
CC(C)(C)OC(=O)C[C@@H]1C/C=C\C[C@@H](CC(=O)N(CCO)Cc2ccccc2)C(=O)N[C@H](Cc2ccccc2)COC1=O	14.1%	
COc1ccccc1OCCn1c(SCC(N)=O)nc2ccccc21	7.46%	
COc1ccccc1N(CC(=O)N/N=C(\C)c1ccccc1O)S(=O)(=O)c1ccc(C)cc1		10 µM (active)
O=C(Nc1ccc(OC(F)(F)F)cc1)c1ccc2c(c1)no[n+]2[O-]		31.6 µM (active)
COc1ccccc1/C=C/C(=O)NC(=S)N1CCOCC1	0.814%	
CCC1CCCCN1CCCNC(=O)Cn1nc(-c2ccccc2)ccc1=O (stereo not given)	5.92%	
CN(C)C(=O)N=NC(=O)N(C)C	2.13%	
CC(C)C(NC(=O)c1c(F)cccc1F)C(=O)NNC(=O)c1ccccc1 (stereo not given)	7.93%	
O=C(c1ccc(F)cc1)N1CCC(C(=O)N2CCN(S(=O)(=O)c3ccccc3Br)CC2)CC1	15.5%	

SMILES	activity change, negative = inhibition	Potency
NC(=O)c1ccsc1NC(=O)COC(=O)COc1ccc(C=O)cc1	-1.1%	
CCCOC(=O)c1[nH]c2c(c1C)C(=O)CC(c1cc(OC)c(OC)c(OC)c1)C2 (stereo not given)		4.47 µM (active)
CC1CCCCC1NC(=O)/C(C#N)=C/C=C/c1ccccc1[N+](=O)[O-] (stereo not given)		11.2 µM (active)
COc1ccc(OC)c(S(=O)(=O)Nc2ccccc2F)c1	20.6%	
CCCOc1ccc(C2c3c(oc4cc(C)c(C)cc4c3=O)C(=O)N2CCCN2CCOCC2)cc1 (stereo not given)	-7.54%	
Cn1c(=O)[nH]c2c(c(C(=O)O)nn2C)c1=O	7.31%	
O=C(Nc1ccc2nc3n(c(=O)c2c1)CCCC3)c1ccc(Cl)nc1	-17.7%	
Cc1ccc2c(c1)C1CN(C)CCC1N2C(=S)Nc1ccc(Cl)cc1Cl (stereo not given)		14.1 µM (active)
O=C(COC(=O)CCCN1C(=O)c2cccc3cccc(c23)C1=O)NC1CCS(=O)(=O)C1 (stereo not given)	10.7%	
CCN(C(=O)CSc1ncnc2sccc12)c1c(N)n(Cc2ccccc2)c(=O)[nH]c1=O	5.2%	
CC(C)c1ccc(S(=O)(=O)N2CCN(C(C)C(=O)NC3CCCC3)CC2)cc1 (stereo not given)	-12.7%	
CCCCCCCCCCOC(=O)Cn1c(COc2cccc(OC)c2)[n+](C)c2ccccc21	-14.4%	
CCCn1c(C(=O)c2ccccc2OC)nc2ccccc21	-3.79%	
Cc1c(C(=O)Nc2ccccc2)sc2nc3n(c(=O)c12)CCCCC3	2.42%	
Cc1ccc(C)c(S(=O)(=O)N(C)c2ccc(OC(=O)C3CCN(C(=O)c4ccc(F)cc4)CC3)cc2)c1	11.6%	
COC(=O)c1ccc(CNC(=O)c2ccc(S(=O)(=O)N3CCCCCC3)cc2)cc1	4.24%	
CCCCCCCCCCOC(=O)Cn1c(COc2ccc(C)cc2)[n+](C)c2ccccc21		31.6 µM (active)
C#CCOCCOCCOCCNc1nc(N2CCN(C(=O)Cn3cc(CCO)nn3)CC2)nc(N2CCN(C(=O)[C@H](CCCCN)n3cc(CCCC)nn3)CC2)n1	-0.907% [at 8.37 µM]	
O=C(Nc1ccccc1Cl)Nn1cnnc1	22.4%	
CCN1C(=O)[C@@H]2[C@@H](c3ccc(-c4cccc(Cl)c4)cc3)N3CCC[C@@]3(C(=O)OC)[C@@H]2C1=O	-20.2%	
Cc1ccccc1SCC(=O)OCC(=O)N1CC(=O)Nc2ccccc21	7.25%	
CCOC(=O)C1(Cc2cccc(OC)c2)CCN(Cc2csc(C(C)=O)c2)CC1		22.4 µM (active)
Cc1c(O)c(C)c2c(c1O)C(=O)C[C@@H](c1ccccc1)O2	-1.63%	
CCOc1cc(/C=N/Nc2cc(C)nc3ccc(C)cc23)ccc1O		10 µM (active)
CCOc1ccc(NC(=O)CN(C)C(=O)Cc2sc(C)nc2-c2ccc(F)cc2)cc1OCC	-12.3%	

SMILES	activity change, negative = inhibition	Potency
CCOC(=O)N1CCN(C(=O)COC(=O)c2cccc(S(C)(=O)=O)c2)CC1	-10.6%	
COc1ccccc1NS(=O)(=O)c1ccc(C)c(C(=O)NNC(=O)c2csc(N3CCOCC3)n2)c1	-6.37%	
CC(C)Cn1c(SCC(=O)Nc2ccc(Cl)cc2F)nc(O)cc1=O	30.9%	
COc1ccc(S(=O)(=O)N(C)C[C@@H]2Oc3ccc(NS(=O)(=O)c4cn(C)cn4)cc3C(=O)N([C@@H](C)CO)C[C@@H]2C)cc1	10.5%	
CN1C(c2ccc(F)cc2)=CS/C1=C(/C#N)c1nnc2n1-c1ccccc1SC2	6.19%	
Cn1c(=O)cc(SCC(=O)N2CCN(C(=O)c3ccco3)CC2)c2ccccc21	-1.57%	
CC(C)(C)c1nnc2sc(SCC(O)=C(C#N)c3nc4ccccc4[nH]3)nn2c1=O	-8.95%	
CC(=O)Cn1cnc2c(cnn2-c2ccccc2)c1=O	-0.203%	
CCOC(=O)c1sc(=NC(=O)c2ccc(Br)cc2)n(C)c1C	23.1%	
CCCCOc1ccc(CON(C(C)=O)C(C)=O)cc1Cl	-1.6%	
Cc1ccnc(SCCn2c(Br)nc3c2c(=O)[nH]c(=O)n3C)n1	-9.01%	
O=c1ccc2c(-c3ccccc3S(=O)(=O)O)c3ccc(O)c(O)c3oc-2c1O	-10.9%	
Cn1nnnc1SCC(=O)Nc1cccc(S(=O)(=O)N2CCCCC2)c1	8.59%	
CCc1noc(C)c1C(=O)N1CCCC(N2CCN(c3ccc(F)cc3)CC2)C1 (stereo not given)	-13.5%	
COC(=O)CCCCCN1C(=O)NC(c2ccc(-c3ccccc3)cc2)C(C(=O)OCc2ccccc2)=C1C (stereo not given)	4.51% [at 8.37 µM]	
CC(=O)c1ccc(NC(=O)CSc2nc3ccccc3c(=O)n2CCCN2CCOCC2)cc1	-0.979%	
Cc1ccc(S(=O)(=O)N2[C@@H](c3cccc(Cl)c3)C(C(=O)O)=CC[C@H]2c2ccc(Cl)c(Cl)c2)cc1	22.6%	
CC(NC(=O)COC(=O)Cn1cc(C(F)(F)F)ccc1=O)c1ccccc1 (stereo not given)	15.9%	
O=C(CNCc1cccs1)Nc1cc(S(=O)(=O)N2CCCC2)ccc1Cl		10 µM (active)
Cc1c(Cl)c([N+](=O)[O-])nn1Cc1ccc(C(=O)N/N=C\c2cc(Cl)ccc2O)o1		12.6 µM (active)
O=C(NN1CCOCC1)c1cccc(F)c1	28%	
CN(C(=O)CSc1nnc(C2CC2)n1C)C1CCCc2ccccc21 (stereo not given)	14.8%	
Cc1cc(Nc2ccccc2)n(C(=O)c2ccc(N)cc2)n1		12.6 µM (active)
CCNC(=O)N1c2ccccc2Sc2ccccc21	-20.7%	
CN1C(C(=O)NCC2CC2)CC2Cn3c(nc4ccccc43)C21 (stereo not given)	22.1%	
